Laboratory results from publication PMC4336329 (PLoS ONE, 2015).
Out of some 310,000 compounds screened, about 2,200 (0.71%) showed an effect of 50% or more. Effects have a minus sign here. The sample holds strong results, similar compounds and a random draw of the others, so the mix is not that of the screen.

These compounds were tested against human ether-à-go-go-related gene (hERG) potassium channel (human, UniProt Q12809) (assay: primary screen, population patch clamp on CHO cells stably expressing hERG; higher = less effect of the substance).
Sequence of human ether-à-go-go-related gene (hERG) potassium channel (Q12809 whole entry, looked up): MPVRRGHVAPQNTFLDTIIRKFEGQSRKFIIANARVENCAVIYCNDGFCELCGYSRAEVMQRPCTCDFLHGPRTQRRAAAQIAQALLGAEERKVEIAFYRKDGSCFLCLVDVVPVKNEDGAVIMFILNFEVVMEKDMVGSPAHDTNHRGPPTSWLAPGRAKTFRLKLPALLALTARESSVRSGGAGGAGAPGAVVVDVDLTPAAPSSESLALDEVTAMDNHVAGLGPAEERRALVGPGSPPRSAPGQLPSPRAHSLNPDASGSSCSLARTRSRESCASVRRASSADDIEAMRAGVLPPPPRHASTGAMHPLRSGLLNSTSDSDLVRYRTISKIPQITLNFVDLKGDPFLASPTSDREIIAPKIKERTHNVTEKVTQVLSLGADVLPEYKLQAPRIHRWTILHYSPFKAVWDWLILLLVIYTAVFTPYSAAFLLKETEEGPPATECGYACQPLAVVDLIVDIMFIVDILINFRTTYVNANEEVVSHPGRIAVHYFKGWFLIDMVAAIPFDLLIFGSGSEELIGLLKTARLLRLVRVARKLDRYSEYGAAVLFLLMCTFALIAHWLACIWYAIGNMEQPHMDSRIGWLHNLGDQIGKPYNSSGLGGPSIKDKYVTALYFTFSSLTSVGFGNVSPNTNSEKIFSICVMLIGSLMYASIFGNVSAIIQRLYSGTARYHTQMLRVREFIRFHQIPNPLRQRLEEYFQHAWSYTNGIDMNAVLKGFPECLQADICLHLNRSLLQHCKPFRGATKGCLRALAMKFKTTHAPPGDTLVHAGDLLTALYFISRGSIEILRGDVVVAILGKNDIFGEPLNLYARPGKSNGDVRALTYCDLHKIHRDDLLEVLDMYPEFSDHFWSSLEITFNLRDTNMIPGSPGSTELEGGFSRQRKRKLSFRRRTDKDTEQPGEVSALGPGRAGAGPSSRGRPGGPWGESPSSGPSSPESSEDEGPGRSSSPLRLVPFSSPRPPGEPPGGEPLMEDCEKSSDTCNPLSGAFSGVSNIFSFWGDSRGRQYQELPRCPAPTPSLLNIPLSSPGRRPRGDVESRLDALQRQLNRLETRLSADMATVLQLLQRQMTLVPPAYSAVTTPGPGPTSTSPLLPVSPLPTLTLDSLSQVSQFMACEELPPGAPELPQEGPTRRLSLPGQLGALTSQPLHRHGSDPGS

| SMILES | hERG current change (%, negative = inhibition) at 1uM [%] |
| --- | --- |
| O=C(CNC(=S)N(CCCN1CCOCC1)Cc1cccs1)NCc1ccccc1Cl | -35.5 |
| O=C(NCc1cccnc1)c1ccc(CS(=O)(=O)Cc2ccc(Cl)cc2)o1 | 3.03 |
| COc1ccc(C(=O)C2CCCN(C3Cc4ccccc4C3)C2)cc1OC (stereo not drawn) | -33.2 |
| CCN(CC)c1ccc(NC(=O)c2cc(OC)cc(OC)c2)c(C)c1 | -2.35 |
| COC(=O)C1C(=O)NCC1c1ccc(C)cc1 (stereo not drawn) | 11.9 |
| CC(CN1CCC(n2nccc2NC(=O)C2CCCC2)CC1)c1ccccc1 (stereo not drawn) | 2.95 |
| CC(C)CC(=O)N1CCN(S(=O)(=O)c2ccccc2)CC1 | 8.07 |
| CC(C)OCCCn1c(=N)c(C(N)=S)cc2c(=O)n3ccccc3nc21 | -74.5 |
| COc1ccc(-n2c(SCC(=O)Nc3nc(C)cs3)nnc2-c2ccoc2C)cc1 | -85 |
| CC(Oc1ccc(Cl)cc1Cl)c1ccnc(N)n1 (stereo not drawn) | 16.2 |
| CC(C)(O)C#Cc1ccc(C(=O)NCc2ccccc2)s1 | -2.9 |
| O=S(=O)(c1ccccc1)N1CCN(C2CCN(Cc3ccccc3)CC2)CC1 | -64.1 |
| CC(c1ccccc1)C1CC(=O)N(CC(=O)O)C1=O (stereo not drawn) | 16.2 |
| Cn1c(=O)c(C(=O)CN2CCN(Cc3ccc4c(c3)OCO4)CC2)c(N)n(Cc2ccccc2)c1=O | -40.4 |
| CCOC(=O)C1CCN(c2cc(C)nc3ccc(OC)cc23)CC1 | -56.1 |
| Cc1ccc(-n2ccnc2SCC(=O)N(CC(C)C)C2CCS(=O)(=O)C2)c(C)c1 (stereo not drawn) | -3.07 |
| CCCOC(=O)c1cc(-c2ccc(C=O)o2)ccc1Cl | 3.2 |
| CCCN(C(=O)CCl)C1=CCCCC1 | 26.6 |
| Cc1ccc(C2=NN(CCC(=O)NCCCN3CCOCC3)C(=O)CC2)cc1 | -9.94 |
| CCOC(=O)C1(CCOc2ccccc2)CCN(Cc2cccc(OC)c2O)CC1 | -54.1 |
| O=C(/C=C/c1ccoc1)c1ccccc1O | 3.71 |
| Cc1ccc(NC(=S)NCCc2ccc(Cl)cc2)c(C)c1 | 12.4 |
| Cn1c(CCN2CCN(c3ccccn3)CC2)nc2cc(NC(=O)COc3ccc(Cl)cc3)ccc21 | 0.879 |

| SMILES | hERG current change (%, negative = inhibition) at 1uM [%] |
| --- | --- |
| Cc1c(C)c2ccc(OC(C)C(=O)NC3CCN(Cc4ccccc4)CC3)cc2oc1=O (stereo not drawn) | -17.2 |
| CC(C)Cn1c(CN2CCN(C)C(CCO)C2)nc2ccccc21 (stereo not drawn) | 12.7 |
| C(=NCCCN1CCOCC1)c1ccc2c(c1)OCO2 | 16.1 |
| Cl.ClCCN1C2=NCCCN2c2ccccc21 | -1.36 |
| O=C(NCCN1CCN(Cc2ccccc2)CC1)c1ccc(CS(=O)(=O)c2ccc(Br)cc2)o1 | -50.5 |
| Cc1ccc(-c2cc(C(=O)N3CCN(C(=O)c4ccco4)CC3)[nH]n2)cc1C | 14.4 |
| Cc1ccc2nc(NCCO)nc(-c3ccccc3)c2c1 | 1.36 |
| COC(=O)c1ccc(OCC(O)CN(CC(C)C)CC(C)C)cc1 (stereo not drawn) | 6.51 |
| O=C(N/N=C/c1ccc2c(c1)OCO2)c1ccc(COCC(F)(F)C(F)F)cc1 | 9.11 |
| CCOC(=O)c1sc(NC(=S)NC(=O)c2cccc(Cl)c2)c(C(=O)OCC)c1C | 1.03 |
| CSc1ccc(C(=O)C2CCCN(Cc3cnc(SC)nc3)C2)cc1 (stereo not drawn) | -33.7 |
| CCOC(=O)c1[nH]c2ccc(Br)cc2c1NC(=O)CCN1CCC(C)CC1 | -36.9 |
| O=C(O)c1cccc(Nc2ccc([N+](=O)[O-])c3nonc23)c1 | 2.1 |
| CCOCCCNc1nc2nc3ccc(C)cn3c(=O)c2cc1C(=O)NCC1CCCO1 (stereo not drawn) | -76 |
| CN1CCN(c2ccc([N+](=O)[O-])cc2C(=O)c2ccccc2)CC1 | -17.5 |
| CC(C)Cn1c(N2CCN(C(=O)/C=C/c3ccccc3)CC2)nc2ccccc21 | -32.9 |
| COCCNC(=O)NC(=O)COC(=O)C1(c2ccc(Cl)cc2)CC1 | 6.06 |
| CCCc1ncc(CN2CCCCC2C(=O)Nc2ccc(Oc3ccccc3)nc2)cn1 (stereo not drawn) | 12.1 |
| O=C(Nc1ccccc1)c1ccc[n+](Cc2ccc([N+](=O)[O-])cc2)c1.[Br-] | 5.28 |
| CCN(CC)CCN1C(=O)Cn2c(C)c(C)c3cccc1c32.Cl | -12.2 |
| Cn1c(CCN2CCCCC2)nc2cc(NS(=O)(=O)c3ccc(F)cc3)ccc21 | -57.5 |
| COc1ccc(C[C@@H]2CN3C(=NC[C@@H]3C)N2C[C@H](C)NC(=O)CCC2CCCCC2)cc1 | -20.8 |
| C=CCN(CC=C)CCOc1ccc(C)cc1[N+](=O)[O-].O=C(O)C(=O)O | -62.5 |

| SMILES | hERG current change (%, negative = inhibition) at 1uM [%] |
| --- | --- |
| Cc1cc2c(=O)n(Cc3ccco3)c(SCC(=O)NCc3ccco3)nc2s1 | -0.915 |
| COc1cc(S(=O)(=O)Nc2ccccc2N2CCCCC2)ccc1NC(C)=O | -4.5 |
| Cc1cc(OCCN2CCC(Cc3ccccc3)CC2)ccc1[N+](=O)[O-].O=C(O)C(=O)O | -53.5 |
| CCN1CCCC1CN(Cc1cc2ccc(C)cc2[nH]c1=O)C(=S)Nc1ccc(F)cc1 (stereo not drawn) | -70.6 |
| Br.c1ccc(C2CNCc3c2ccc2ccccc32)cc1 (stereo not drawn) | 1.84 |
| CC(C)C(NC(=O)c1ccccc1)c1nnc(SCC(=O)Nc2nccs2)n1C (stereo not drawn) | 15.7 |
| CC(CN1CCC(n2nccc2NC(=O)c2ccccc2Cl)CC1)c1ccccc1 (stereo not drawn) | -43.6 |
| CC(=O)c1ccc(S(=O)(=O)N2CCN(c3ccccc3F)CC2)cc1 | 8.26 |
| COc1cccc(C2c3[nH]c4ccccc4c3C[C@H]3C(=O)N(C)CC(=O)N23)c1 (stereo partly drawn) | -1.14 |
| Cc1cc(C(=O)NC2CCCCC2)on1 | 10.2 |
| Cc1ccc(S(=O)(=O)N2CCN=C2SCc2ccc(Cl)c(Cl)c2)cc1 | 10.2 |
| Cc1nc2ccccc2c(=O)n1NC(=O)Cc1ccc(Br)cc1 | 5.31 |
| CC(C)Oc1cccc(C(=O)C2CCCN(C3CCOCC3)C2)c1 (stereo not drawn) | -5.96 |
| CCN1CCN(C(=O)c2cc3cc([N+](=O)[O-])ccc3oc2=O)CC1 | -1.11 |
| CCOCCCNC(=S)Nc1ccc2nc(N3CCCC3)cc(C)c2c1 | -74.8 |
| O=C(ONC1=NCCCCC1)c1cccc([N+](=O)[O-])c1 | 11.8 |
| Oc1ccc(/C=N/N2CCCCC2)cc1O | 14.2 |
| COc1ccc(CCN(C)CC(O)COC(c2ccc(F)cc2)c2ccc(F)cc2)cc1OC (stereo not drawn) | -79.9 |
| O=C(c1cccc(S(=O)(=O)N2CCOCC2)c1)N(Cc1ccco1)Cc1cccs1 | -6.4 |
| CC(=O)c1cccc(NC(=O)/C(=C/c2ccco2)NC(=O)c2ccco2)c1 | 10.1 |
| COc1ccccc1S(=O)(=O)Cc1ccc(C(=O)NCCN2CCCC2)o1 | 14.2 |
| O=C(Nc1cccc(F)c1)N1CCC(n2c(=O)[nH]c3ccccc32)CC1 | 2.25 |
| O=c1c2ccccc2[nH]c(=S)n1CCCN1CCN(c2ccccc2)CC1 | 14 |

| SMILES | hERG current change (%, negative = inhibition) at 1uM [%] |
| --- | --- |
| O=C1CC(c2ccc(Cl)cc2)CC(O)=C1C=NCCO (stereo not drawn) | 10.6 |
| CCN(CC)C(=O)CN1CCC(c2nc3cc(C)c(C)cc3[nH]2)CC1 | 11.1 |
| CCOC(=O)C1(CCc2ccccc2)CCN(C2Cc3ccccc3C2)CC1 | -18.7 |
| COc1ccc(C(=O)N2N=C(c3cccc(NS(C)(=O)=O)c3)CC2c2cccs2)cc1 (stereo not drawn) | -22.1 |
| COc1ccc(Cl)cc1N/C(N)=N/c1nc(C)cc(C)n1 | -79.1 |
| CC(C)CCCN1C(N(C)C)=NC[C@@H]1Cc1ccccc1 | -2.29 |
| Cc1ccc(CNC(=O)CCS(=O)(=O)c2ccc3c(c2)CC(C)N3C(=O)C2CC2)cc1 (stereo not drawn) | 0.306 |
| Cc1cc(Cn2nnc3ccccc32)c(O)c(C(C)(C)C)c1 | 23.6 |
| OCCC1CN(CCCn2cccn2)CCN1Cc1ccccc1 (stereo not drawn) | 8.59 |
| CN(C)c1cccc(C(=O)Nc2nc3ccccc3[nH]2)c1 | 14.7 |
| Cc1nc2sc(C(c3cccs3)N3CCN(Cc4ccccc4)CC3)c(O)n2n1 (stereo not drawn) | -50.1 |
| O=C(CCCN1C(=O)c2ccccc2C1=O)Nc1nncs1 | 14.9 |
| CCOC(=S)SCC(=O)Nc1nc(-c2ccc(Br)cc2)cs1 | -92 |
| Cc1ccc(CN2CCN(Cc3cccc(C)n3)CC2CCO)cc1 (stereo not drawn) | -2.38 |
| Cc1c(NC(=O)c2ccc(Cl)s2)c(=O)n(-c2ccccc2)n1C | 8.57 |
| CN(C)CCCNC(=O)c1ccc(Cl)c(S(=O)(=O)N2CCCCCC2)c1.Cl | -70 |
| O=C(O)C(=O)O.O=[N+]([O-])c1ccc(OCCCCN2CCc3ccccc3C2)cc1 | -81.1 |
| CCOc1cccc(CN2CCN(CCCc3ccccc3)C(CCO)C2)c1O (stereo not drawn) | -54.7 |
| CC(C)(C)c1ccc(C(=O)O/N=C(\N)c2ccccn2)cc1 | 13.9 |
| CCOc1ccc2nc(NCCO)[nH]c2c1 | 10.9 |
| CCCCn1nnc(NC(=O)c2ccc(-c3ccccc3)cc2)n1 | 13.7 |
